Results reported in PubChem BioAssay AID2315 (National Center for Advancing Translational Sciences (NCATS), 2010).
The campaign covered roughly 290,000 compounds. About 27,000 (9.3%) were called active. This excerpt belongs to a sample that is enriched for actives. Values without a mark were called inactive. Rule as the data show it: active = inhibition mostly above about 28% (no sharp cut-off); inactive = mostly below about 43%.

assay: A qHTS for Small Molecule Inhibitors of Shiga Toxin; settings: Vero cells, Shiga toxin protein synthesis inhibition reporter; at 38.7 µM, stronger effect = higher value; also: 0% is about no effect

SMILES | inhibition
Cc1c(CC(=O)N2CCN(C(=O)C3COc4ccccc4O3)CC2)c(=O)oc2c(O)c(O)ccc12 (configuration not stated) | 6.52%
CCOC(=O)CNc1nc(Cl)nc(Nc2ccc(OC)cc2OC)n1 | 26.8%
Cc1ccc(N/C=C/C(=O)c2ccccc2)cc1C | 17.5%
CC(=O)c1ccc(N2CCN(C(=O)CCNC(=O)Cn3ccc4ccccc4c3=O)CC2)cc1 | 26.7%
CCOc1ccc(OCc2ccc(C(=O)Nc3cccc(C)n3)o2)cc1 | 42% (active)
CCOc1ccc(/C=N/Nc2nncc(-c3ccccc3)n2)cc1OC | 8.48%
COc1cccc(-n2cc3c(c2-c2ccccc2)c(=O)n(C)c(=O)n3C)c1 | 104% (active)
Cc1c(NC(=O)CCCOc2ccccc2)cccc1[N+](=O)[O-] | 10.4%
CCOc1ccc2[nH]c3nc(SCC(=O)NC4CCCC4)nnc3c2c1 | -5.52%
O=C(CSc1nc2ccccc2[nH]1)Nc1nc(-c2ccccc2)c(-c2ccccc2)o1 | -6.45%
Cc1cc(C)c2nc(N(CCN(C)C)C(=O)/C=C/c3cccs3)sc2c1 | 2.24%
Cc1oc(-c2ccccc2F)nc1CS(=O)CC(=O)NCCN1CCCCC1C (configuration not stated) | -8.05%
COc1ccc(C2=NN(c3nc4ccccc4s3)C(=O)C2)cc1 | 72.3% (active)
Cc1nonc1C(=O)N/N=C/c1ccc(O)cc1 | 72.1% (active)
CC(=O)c1ccc(S(=O)(=O)N2CCC3(CC2)OCCO3)cc1 | -3.96%
COc1ccc(CNC(=O)C2CCN(C(=O)c3ccccc3)CC2)cc1 | -21.8%
Cc1cccc(-n2c(O)c(C=NC34CN5CN(CN(C5)C3)C4)c(=O)[nH]c2=O)c1 | 19.9%
COc1ccc(C)cc1N(C(=O)Cn1nnc(-c2ccc(C)o2)n1)C(C(=O)NC1CCCC1)c1ccncc1 (configuration not stated) | -2.11%
COc1ccc(-c2cc(=O)oc3cc(OC(C)C(=O)NCC4CCC(C(=O)O)CC4)ccc23)cc1 (configuration not stated) | -4.72%
COc1ccccc1NC(=O)C1CCN(C(=O)c2ccc(C(C)(C)C)cc2)CC1 | 18.1%
CS(=O)(=O)c1ccc2nc(NC(=O)c3ccc(Cl)nc3)sc2c1 | 70.7% (active)
CC(C)Cc1nnc(NC(=O)CCc2ccccc2)s1 | 7.6%
O=C(Nc1ccon1)c1cccc(Cl)c1 | 5.52%
Cc1ccccc1C1=NC(C(F)(F)F)(C(F)(F)F)c2c(n(-c3ccc(F)cc3)c(=O)[nH]c2=O)N1 | 2.62%
O=[N+]([O-])c1ccccc1/C=C/CN1CCC(O)CC1 | -7.66%

SMILES | inhibition
Cc1csc(NC(=O)CN2CCCCCC2)n1 | -8.35%
COc1cc(NC(=O)C2=CC(c3ccco3)=NS(=O)(=O)N2C)cc(OC)c1OC | -2.22%
COCCNC(=O)c1ccc(N2CCC3(CC2)OCCO3)c([N+](=O)[O-])c1 | 7.01%
CCc1ccc(-c2cc3c(=O)n(CC(=O)NCCCN4CCN(Cc5ccccc5)CC4)nc(C)n3n2)cc1 | -5.95%
CCOC(=O)N1CCN(S(=O)(=O)c2ccc(Br)cc2)CC1 | 9.83%
CCC(Cc1ccccc1)NS(=O)(=O)c1ccc2c(c1)NC(=O)CS2 (configuration not stated) | 1.38%
O=C(NCCCN1CCOCC1)c1cc2c(s1)CCC2 | 33%
CC[C@H](C)[C@H](NC(=O)[C@H](CCCNC(=N)N)NC(=O)[C@H](CCCNC(=N)N)NC(=O)[C@H](CC(C)C)NC(=O)[C@H](Cc1ccccc1)NC(=O)CNC(=O)CNC(=O)[C@@H](N)Cc1ccc(O)cc1)C(=O)N[C@@H](CCCNC(=N)N)C(=O)N1CCC[C@H]1C(=O)N[C@@H](CCCCN)C(=O)N[C@@H](CC(C)C)C(=O)N[C@@H](CCCCN)C(=O)N[C@@H](Cc1c[nH]c2ccccc12)C(=O)N[C@@H](CC(=O)O)C(=O)N[C@@H](CC(N)=O)C(=O)N[C@@H](CCC(N)=O)C(=O)O | -7.4%
Cc1ccc(N(CC(=O)NC2CCCCC2)C(=O)CCCC(=O)Nc2ccccn2)c(C)c1 | -5.94%
Cc1cc(C)nc(SCC(=O)c2ccc(Cl)cc2)n1 | -6.93%
Cc1ccc(/C=C2/SC(=S)N(CCC(=O)NCCCN3CCOCC3)C2=O)cc1 | 21.5%
COc1ccc([N+](=O)[O-])cc1C1NN=C(c2cccc3ccccc23)S1 (configuration not stated) | -12.5%
O=C(COC(=O)c1cc2c(s1)CCCC2)NCc1ccccc1Cl | 7.81%
O=C(c1ccc2c(c1)OCO2)N1CCN(C(=O)c2ccco2)CC1 | 17%
O=C(Nc1ccccc1N1CCCCC1)c1ccc2nccnc2c1 | -14.9%
CCOc1cc2[nH]c(=S)n(Cc3ccc(C(=O)N4CCN(C)CC4)cc3)c(=O)c2cc1OCC | 6.6%
O=C(CCC1CCCN(C(=O)c2ccc(F)c(F)c2)C1)N1CCN(c2ccccn2)CC1 (configuration not stated) | -25.9%
CN(CC(=O)Nc1c(Cl)cccc1Cl)C(=O)CNC(=O)C1CCCCC1 | 8.74%
C=CCNC(=O)c1ccc2c3n(nc2c1)-c1ccc(C)cc1CO3 | 83.8% (active)
CCc1ccccc1NC(=O)[C@@H]1CCC(=O)N1C1OC(=O)c2c1ccc(OC)c2OC (some centres not stated) | -2.37%
COc1cccc(C(=O)Nc2ccc(NC(=O)c3ccco3)cn2)c1 | 124% (active)
Cc1ccc(OS(=O)(=O)c2ccc(-c3csc(C)n3)s2)c(C)c1 | -11.1%
O=C(NCc1ccccc1)C(c1ccccc1)N(C(=O)c1csnn1)c1ccc(F)cc1 (configuration not stated) | -3.73%
Cc1nn(Cc2ccc(Cl)cc2)c(Cl)c1/C=N/NC(=O)CNc1ccccc1F | -6.45%
C=CCN1C(=NC(=O)COc2ccccc2)SC2CS(=O)(=O)CC21 (configuration not stated) | -9.63%

SMILES | inhibition
Cc1ccc(CCNC(=O)c2ccc3nc4ccccc4c(=O)n3c2)cc1 | 5.74%
COc1ccc(NC(=O)CSc2ncnc3[nH]ncc23)cc1 | -13.5%
Nc1ccc(-c2sc(N)nc2-c2ccccc2)cc1 | -12.4%
O=c1oc2ccccc2c(NC2CCCCC2)c1NS(=O)(=O)c1ccc(Cl)cc1 | -3.24%
N#C/C(=C/c1ccc(Cl)cc1)NC(=O)c1ccccc1 | 69.2% (active)
Cc1ccc(OCC(=O)Nc2nnc(-c3ccco3)s2)cc1 | 4.17%
O=C(COC(=O)c1c2c(nc3ccccc13)/C(=C\c1cccs1)CCC2)Nc1ccccc1Cl | 24.9%
Oc1ccc(N=Cc2sc3ccccc3c2Cl)cc1 | 77.5% (active)
O=c1oc2ccccc2cc1-c1cn(-c2ccccc2)c(=S)[nH]1 | 24.5%
Cc1cc(C)n(CC(O)COc2ccc(C(C)(C)C)cc2)n1 (configuration not stated) | -1.13%
CCCNC(=O)C(=O)Nc1cc2c3c(c1)CCC(=O)N3CCC2 | 5.83%
CC(=O)Oc1ccc(N(C(C)=O)S(=O)(=O)c2ccc3ccccc3c2)cc1Br | 33.2%
COC(=O)c1cccc(C(=O)N2CCCC(Nc3ccc4c(c3)OCCO4)C2)c1 (configuration not stated) | 2.25%
COc1ccc(C(=O)N(C)CC(O)c2ccccc2)cc1OC1CCN(C(C)=O)CC1 (configuration not stated) | -21%
Cc1cc(=O)oc2c(C)c(OC(C)C(=O)NC3CCN(Cc4ccccc4)CC3)ccc12 (configuration not stated) | -5.37%
Cc1noc(C)c1/C=N/Nc1ccc2ccccc2n1 | 64.2% (active)
Cc1cccc(NC(=S)NCCc2ccc(Cl)cc2)c1C | 41.2%
Cc1ccnc(NC(=O)C(C)N2C(=O)c3ccccc3C2=O)c1 (configuration not stated) | 16.9%
O=C(NCc1ccccn1)c1cc(-c2ccccc2Cl)on1 | 162% (active)
Cc1ccc(-c2csc(NC3OC(=O)c4ccccc43)n2)cc1 (configuration not stated) | 30% (active)
COC(=O)c1ccccc1NC(=O)CSc1n[nH]c(-c2ccncc2)n1 | 4.61%
COc1ccc(C2c3[nH]c4ccccc4c3C[C@H]3C(=O)N(CC(C)C)CC(=O)N23)c(OC)c1 (some centres not stated) | -6.17%
CCc1cccc(CC)c1NC(=S)NCc1ccc2[nH]c(C)cc2c1 | -9.97%
O=C1CCN(Cc2ccccc2)CCN1[C@H](CSc1ccccc1)c1ccccc1 | 11%
O=C(Nc1nc2ccc([N+](=O)[O-])cc2s1)c1ccncc1 | 35%

SMILES | inhibition
Cc1ccc(Cn2c(C)nc3c(c2=O)c2nc4ccccc4nc2n3Cc2ccco2)cc1 | 12.7%
Cc1cccc(-n2c(C)cc(/C=N\NC(=O)c3cccs3)c2C)c1 | 85.9% (active)
CCOC(=O)c1c(S(=O)(=O)NCC(=O)Nc2ccc(C)cc2)c(C)n(C)c1C | -5.73%
CC(C)Nc1ccc(-n2nc3ccccc3[n+]2[O-])cc1 | 38.2% (active)
Cc1nnc(OCC(=O)NCCC2=CCCCC2)c2ccccc12 | -1.67%
COc1cc(C(=O)N2CCN(C3CCC(C)CC3)CC2)cc(OC)c1OC (configuration not stated) | -9.82%
CCn1ccnc1CN(C)C(=O)c1cc(COc2ccc(-n3cncn3)cc2)on1 | 13.3%
CN(C)CCN(C(=O)C1CCCCC1)c1nc2cc3c(cc2s1)OCO3 | -7.68%
Cc1cc(C(C)(C)C)n2nc(C)c(-c3ccccc3)c2n1 | -4.85%
O=C(Nc1ccccc1Cl)Nn1cnnc1 | 14.1%
COC(=O)c1ccc(NC(=O)CSc2nncc3ccc(OC)c(OC)c23)cc1 | -11.5%
O=C(NCCc1ccccc1)c1ccc(OCCOc2ccccc2)cc1 | -1.89%
CCc1c(C)c2ccc(OC3CCCCC3=O)cc2oc1=O (configuration not stated) | 28%
CN1CCN(CC(=O)Nc2cccc([N+](=O)[O-])c2)CC1 | -12.8%
Nc1c(-c2cccc(Cl)c2)cnn1-c1cccc([N+](=O)[O-])c1 | 48.6% (active)
COc1cccc(OC)c1OCCN1CCN(C(=O)c2ccco2)CC1 | -15.7%
CCCN(CCC)C(=S)Nc1cc(C(=O)OC)ccc1C(=O)OC | -14.3%
COc1ccc(-n2ncc3c(N4CCCc5ccccc54)ncnc32)cc1 | 113% (active)
CCOc1cc(C(=S)N2CCOCC2)ccc1O | -8.19%
CN(C(=O)C1CCOC1)c1nnc(-c2cccnc2)s1 (configuration not stated) | 22% (active)
CN(C)C(=O)Cn1c(=O)n(S(=O)(=O)c2ccccc2)c2ccccc21 | -3.04%
CN(C)S(=O)(=O)c1ccc(C(=O)NCCN=C2NS(=O)(=O)c3ccccc32)cc1 | -13.8%
